The campaign covered roughly 1,200 compounds. About 210 (18%) were called active. Only a sample is shown. A number with no mark means an inactive call. Rule as the data show it: active = inhibition above about 30%; inactive = the rest.

A short description of the experiment: fluorescence readout artefact check – biochemical, HTRF, uHTS, artefact control for SUMOylation inhibitor project, confirmation (AID 2069). As to conditions: HTRF interference counterscreen, at 35 µM, stronger effect = higher value. A general note: Time-resolved FRET reads energy transfer from a long-lived donor to a nearby acceptor.
For `COc1cc2cc(NC(C)=O)cc(NCc3ccccc3)c2cc1OC`, the inhibition was -19.9%.
As for `CC1=NN(c2ccccc2)C(=O)/C1=C/c1cccs1`, the inhibition is -3.6%.
Then `Cc1ccc(NC2=CC(=O)CC(c3ccco3)C2)c(N)c1` (configuration not stated), with 1%; and `O=[N+]([O-])c1ccc(C2Nc3cccc4cccc(c34)N2)cc1`, with -5.1%.
Then `CC(=O)c1ccc(NC(=S)Nc2cccc3ccccc23)cc1`, with 14.1%.
For `O=C(NNc1cc(N2CCCC2)nc(N2CCCC2)n1)c1ccc([N+](=O)[O-])cc1`, the inhibition is -2.1%.
For `CC1=NN(c2ccc(Br)cc2)C(=O)/C1=C/c1cccs1` the value was -19.8%; for `COc1cccc(/C=N/NC(=O)C(=O)N/N=C/c2cccc(OC)c2O)c1O`, 48% (active); for `O=C(NC(=S)Nc1c(Cl)ccc2nsnc12)c1ccco1`, -7.55%.
Consider `CC1CCCCC1NC(=O)c1cc2c(=O)n3ccccc3nc2n1C` (configuration not stated), for which the inhibition is 57.8% (active).
Then `Cc1ccc(C2C(C#N)=C(N)N(c3cccnc3)C3=C2C(=O)CCC3)s1` (configuration not stated), with 10.7%.
For `O=[N+]([O-])c1cc(Cl)cc(/C=N/NC(=S)Nc2ccc(S(=O)(=O)N3CCOCC3)cc2)c1O` the value was 80.5% (active); for `CC1N(C)c2cccc3cccc(c23)N1C`, -9.25%; for `NS(=O)(=O)c1ccc(NC2=CC(=O)C(=O)c3ccccc32)cc1`, 9.2%.
Then `Cn1c(-c2ccc(C=O)s2)nc2c3ccccc3c3ccccc3c21`, with 22.3%.
On to `Cn1c(CNc2ccc(O)cc2)nc2ccccc21`, for which the inhibition was -19.7%.
For `O=C(Nc1nccs1)c1cc(-c2ccco2)nc2ccccc12` the value was 22.2%; for `COCCCNC(=O)c1cccn2c(=O)c3cc4ccccc4cc3nc12`, 13.3%; for `CC(C)=CCC1=C(OCC(=O)O)C(=O)c2ccccc2C1=O`, -6.2%.
Then `N#Cc1c(-c2ccc(Cl)cc2)cc(-c2cccs2)nc1SCC(=O)O`, with -4.9%; and `O=[N+]([O-])c1ccc(N2CCN(CCO)CC2)c2ncccc12`, with -19.1%; and `CSc1nnc(SCc2nc3sc(C(=O)O)c(C)c3c(=O)[nH]2)s1`, with 31.2% (active).
Then `Fc1ccc(NC(=S)Nc2cccc3ccccc23)cc1F`, with -11.7%; and `O=C(CN1C(=O)S/C(=C\c2ccccc2)C1=O)NNC(=O)c1ccccc1O`, with 2.55%; and `NNC(=O)c1oc2nc(-c3cccs3)cc(-c3ccco3)c2c1N`, with 12.8%.
Regarding `O=[N+]([O-])c1c(NCCO)cc(N2CCC3(CC2)OCCO3)c2nonc12`, the inhibition was -10.3%.
Then `COc1ccc(-c2csc(CCN3N=C(C)CC3=O)n2)cc1`, with -4.6%.
As to `C/C(=N\NC(=O)c1cc(O)ccc1O)c1cccc(NC(=O)c2ccc(Cl)cc2)c1`, the inhibition is -7.9%.
For `Nc1c(N2CCCC2)cc(Cl)c2nonc12` the value was 22.4%; for `Nc1ccc(N2CCCCC2)c2nonc12`, -23.7%.
For `C/C(CCc1ccco1)=N\NC(=O)CNc1cccc2ccccc12` the value was 22.1%.
For `C=CCNc1nc(NCc2ccccc2)c(C#N)c2c1CN(C)CC2` the value was 18.9%; for `O=C(Nc1ccc2oc(-c3ccc4ccccc4c3)nc2c1)c1ccc2c(c1)OCCO2`, 8.15%; for `CN(C)c1cccc2c(S(=O)(=O)N3CCCC3)cccc12`, 36.4% (active).
`COc1ccc2oc(=O)c(C(=O)NCC3CCCO3)cc2c1` (configuration not stated): the inhibition is 40.9% (active).
For `O=C(N=Nc1c(O)[nH]c2ccc([N+](=O)[O-])cc12)c1ccccc1Cl` the value was 7.65%; for `Brc1ccc(C2Nc3cccc4cccc(c34)N2)o1`, -8.65%; for `Cc1ccc(-c2[nH]c(-c3ccc(C(=O)O)cc3)nc2-c2ccccc2)cc1`, 43.1% (active).
Then `Cc1c2c(=O)n(-c3nc4ccccc4s3)nc-2cc(O)n1Cc1ccccc1`, with -12.7%; and `NC(=S)n1[nH]c(-c2ccc([N+](=O)[O-])cc2)c(N=Nc2cccc(Cl)c2)c1=O`, with 10.7%; and `Cc1ccc(-n2nc(C)c3c2OC(N)=C(C#N)C3c2ccc(C)o2)cc1` (configuration not stated), with -11.4%.
For `O=C(O)COc1ccccc1C(Nc1cccnc1)c1cc(Cl)c2cccnc2c1O` (configuration not stated) the value was 30.4% (active); for `CCOC(=O)c1c(NC(=O)C2C3C=CC(CC3)C2C(=O)O)sc(C)c1CC` (configuration not stated), 0.4%.
`CCc1ccc(NC(=O)C(CC)Sc2nc3cc4c(cc3c(=O)n2Cc2ccco2)OCO4)cc1` (configuration not stated): the inhibition is 6.65%.
Then `COc1cccc2c(SCC(=O)N/N=C/c3ccc(O)cc3O)cc(C)nc12`, with 15.7%.
For `O=C(CSc1nnc(-c2ccco2)c(-c2ccco2)n1)c1ccccc1` the value was 9%; for `COc1cc(NS(=O)(=O)c2ccc(NC(=S)NC(=O)/C=C/c3ccco3)cc2)ncn1`, 25.8%; for `COc1cccc(NC(=S)Nc2cccc3ccccc23)c1`, 2.35%.
As to `Cc1cccc(NC(=S)Nc2cccc3ccccc23)c1`, the inhibition was -3.85%.
For `COc1ccc2nc(NC(=O)CCc3ccc(OC)c(OC)c3)sc2c1` the value was 10.8%; for `CC1=C(C(=O)Nc2ccccc2)C(c2ccc(C)cc2)N=C(Nc2nc3ccccc3o2)N1` (configuration not stated), 10.2%; for `CCc1cccc(NC(=S)Nc2cccc3ccccc23)c1`, 2.95%.
Then `COc1ccc(S(=O)(=O)/N=C2/NC(=O)/C(=C\c3ccco3)S2)cc1`, with -10.3%.
Then `Cc1ccc(Cn2cccc(NS(C)(=O)=O)c2=O)cc1`, with -3.15%; and `O=C(c1cccn2c(=O)c3cc(Cl)ccc3nc12)N1CCOCC1`, with 44.6% (active).
Take `Cc1ccc(S(=O)(=O)c2cc3c(=O)n4ccccc4nc3n(Cc3ccco3)c2=N)cc1C`: the inhibition was 9.75%.
`O=C(NCCc1csc(-c2ccccc2)n1)c1c(F)cccc1Cl`: the inhibition was -9.35%.

What is called inhibition is the relative decrease from the control value, in per cent.
